# Assay outcomes: PubChem, National Center for Advancing Translational Sciences (NCATS)
# NIH3T3 tox = kills NIH 3T3 cells; NIH 3T3 viability, CellTiter-Glo ATP luminescence, 48-72 h; Potency, µM (highest dose often 96.7 µM), inactives show top-dose activity change, negative = cytotoxicity, most hits filed as inhibitors; actives 4.3% (n = 94,000); AID 1345082; note: nearly all actives have a fitted effect of over 55% in size
#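 Luminescent ATP readout (CellTiter-Glo, 10 min RT) after 48 or 72 hr compound exposure of NIH 3T3 cells seeded at 400 cells/well in 1536-well format; quantitative HTS.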
# FLuc inh = Photinus pyralis luciferase inhibition; P08659; purified P. pyralis luciferase, luminescence, biochemical; Potency, µM (titrated, usually from 115 µM), hits mostly inhibitors; actives 2.5% (n = 76,000); AID 1347043; note: nearly all actives have a fitted effect of over 65% in size
#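 FLuc 10nM, D-luciferin 10uM, ATP 10uM, Mg acetate 10mM, Tris acetate pH 7.5, Tween/BSA; cpd qHTS; enzyme added last; CCD luminescence.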
# hNpr1 antagonist = antagonists of human natriuretic peptide receptor Npr1. P16066. HEK293 hNpr1 GloSensor cGMP, ANP-stimulated luminescence. Potency, µM (titrated, usually from 46.3 µM), for the others: top-dose activity change, negative = inhibition, actives largely listed as inhibitors. actives 1.6% (n = 76,000); calls by dose curve; note: nearly all actives have a fitted effect of over 60% in size
#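 HEK293 cells stably expressing human Npr1 and cGMP GloSensor pGS-40F, loaded 2 h with 2% GloSensor reagent, given compound 30 min at room temperature. Luminescence read before and 20 min after 0.1 nM hNppA.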
# GPT2 inh = inhibitors of human GPT2 alanine aminotransferase. AID 1671188. actives 0.25% (n = 100,000). Potency, µM (series often up to 57.7 µM), inactives show at the highest dose activity change, negative = inhibition, most hits filed as inhibitors. Recombinant GPT2, coupled pyruvate oxidase/HRP Amplex Red fluorescence; note: nearly all actives have a fitted effect of over 60% in size
#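 Recombinant GPT2 (10ng/uL) with 250uM a-KG and 2mM L-alanine, 30 min at room temperature, in HEPES pH 7.5 buffer. Pyruvate detected by pyruvate oxidase/HRP/Amplex Red fluorescence after 30 min in the dark; AOA (50uM) as positive control.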
# HEK cytotox = cytotoxic compounds in HEK 293 cells. AID 1345083. Potency, µM (top dose mostly 115 µM), inactives show at the highest dose activity change, negative = cytotoxicity, usual class: inhibitors. actives 6.6% (n = 94,000). HEK 293 viability, ATP luminescence (CellTiter-Glo), 48-72 h; note: nearly all actives have a fitted effect of over 60% in size
#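 Viability of HEK 293 cells, plated at 250 cells/well, was judged by cellular ATP after compound treatment for 48 or 72 hr. Luminescence was imaged 10 min after CellTiter-Glo addition at room temperature.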
# * = called active by the depositor; i = inactive; ? = inconclusive; / = no result shown; ! = a repeat was not active; [ ] = another dose, or the depositor's remark. This is a sample that favours compounds with a hit; in the whole collection about 10% have one here. Unless noted, calls come from the whole dose curve; as a rule, active = well fitted curve in the direction sought with a large enough effect; inconclusive = small, poorly fitted or top-dose-only effect, or another doubt; inactive = no such curve, though single readings can be large; an effect the other way counts as inactive or inconclusive. % is set by controls: 0 for no effect and ±100 for the full control effect; potency is the fitted concentration of half-maximal effect.
SMILES,NIH3T3 tox,FLuc inh,hNpr1 antagonist,GPT2 inh,HEK cytotox
CCN1C(=O)CCN(Cc2cccc(OC)c2OC)CC12CCOCC2,-9.1%,i,0.0%,i,i
COc1ccc(-c2nc(C)nc3c2CN([S+](=O)([O-])c2ccccc2)CC3)cc1,35.5µM*,/,/,i,i
COc1ccccc1-c1ccc(CN2CCC(N[S+](=O)([O-])c3ccccc3)C2)cc1 (stereo unspecified),31.6µM*,/,/,/,35.5µM*
Cc1cc(-c2cnc3[nH]cc(CC(=O)NCc4cccnc4)c3c2)ccn1,?,i,1.3%[70.6 µM],3.6%[88.5 µM],?
Cc1cc(S(=O)(=O)N2CCCN(C)c3ccccc32)ccc1Cl,?,/,/,-8.9%,?
O=C(O)Cn1ccc2cc(OCC3CCN(C(=O)Cc4ccccc4)CC3)cnc21,100µM*,i,-0.7%[70.6 µM],-3.5%[88.5 µM],-12.6%[172 µM]
COc1cc(CN2C[C@@H](CO)[C@H](c3ccncc3)C2)ccc1F,-24.6%,i,-1.0%,-0.6%,-14.5%
O=C(Nc1ccccc1Cl)N1CCCC2(C1)Nc1cccnc1NC2=NC1CCCC1 (stereo unspecified),44.7µM*,i,-11.8%,?,?
CCNc1cc(N2CCC(CCC(=O)N3CCOCC3)CC2)ncn1,?,i,-2.3%,i,?
COc1ccc(OC)c(CN2CCNc3cc(-c4ccnc(C)c4)ncc3C2)c1,?,?,4.3%[70.6 µM],-7.7%[88.5 µM],100µM*
Cn1nc(-c2ccncc2)cc1NC(=O)c1cccc(Br)c1,?,/,/,i,?
O=C(NCCc1ccc(Cl)cc1)c1ccc2nnc(-c3cccnc3)n2c1,?,/,/,i,?
N#Cc1cccc(CN2CCc3c(n(Cc4cccnc4)n(CCc4ccccc4)c3=O)C2)c1,?,i,-1.9%,-4.6%,?
Cc1ccc(-c2ccccc2CN2CCC(C(=O)NCC(F)(F)F)CC2)cc1Cl,?,/,/,-0.8%,50.1µM*
CCN1CCCC2(Cc3ccccc3CN(C(=O)c3ccccc3)C2)C1 (stereo unspecified),?,/,/,2.3%,?
Cc1nc2ccccc2n1Cc1cc(C(=O)N2CCCC2)no1,?,i,-27.7%,i,39.8µM*
CN1c2cc(C(=O)Nc3ccc(C(F)(F)F)cc3)ccc2C(=O)N2CCCCCC21 (stereo unspecified),?,?,-21.8%,i,?
COc1cccc(-c2ccc(C(=O)N3CCC(NC(=O)Nc4ccccc4)CC3)cc2)c1,?,/,/,-19.3%,25.1µM*
O=C(Nc1ccc(Cl)cc1)N1CCc2nc(C3CC3)nc(-c3ccc(Cl)cc3)c2C1,?,i,1.4%,i,28.2µM*
O=C(NCc1ccccc1F)c1ccc2c(c1)CN(Cc1ccncc1F)CCO2,?,/,/,i,44.7µM*
O=C(NCC1CCCCC1)c1nc2sccn2c1-c1ccc(C(F)(F)F)cc1,?,/,/,i,?
COc1ccc(N2CC(C(=O)NCc3cccs3)NC2=O)cc1 (stereo unspecified),-20.7%[138 µM],i,15.4%[70.6 µM],-7.2%[88.5 µM],-26.0%[172 µM]
Cc1cccc(CN2CC[C@@H]3OCC(=O)N(Cc4ccccc4)[C@H]3CC2)c1,100µM*,i,-1.8%[70.6 µM],-12.3%[88.5 µM],100µM*
O=C1N(c2ccccc2)c2ccccc2C12CCN(Cc1ccc(F)cc1)C2 (stereo unspecified),?,/,/,i,?
O=C(Cc1cccc(F)c1)N1CCC2(CC1)N(c1ccccc1)C(=O)CS2(=O)=O,4.5%,i,-2.6%,i,i
COc1ccc(CNC(=O)c2cc(-c3ccc(C(F)(F)F)cc3)nc3c2cnn3C)cc1,?,/,/,/,-32.2%
C[C@H]1[C@@H]2[C@H]3OC(=O)[C@@H](C)[C@@H]3CC[C@@]2(C)CC[C@@H]1NC(=O)c1ccccn1,-21.9%[174 µM],i,-14.4%[70.6 µM],-1.8%[88.5 µM],100µM*
CCOc1ccccc1C(=O)N1CCN(c2cc(-c3cccs3)[nH]n2)CC1,?,i,-23.0%,-12.3%,39.8µM*
CC(C)CCN1CCOc2cc(C(=O)NCCOc3ccccc3)ccc2C1,?,i,-11.3%[70.6 µM],i,100µM*
CCNC(=O)C1C(c2cccc(NC(=O)c3ccccc3)c2)OC(=O)N1Cc1ccccc1 (stereo unspecified),-5.8%,?,4.1%,2.4%,?
